Data on 16 compounds can be found in PubChem BioAssay AID652154 (Broad Institute, 2013).

About 4,200 (1.2%) of roughly 360,000 compounds were called active. What follows is part of a selection rich in actives, with near analogues and random picks from the rest. Unmarked numbers belong to inactive results.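 How the source made its calls: active means mean replicate inhibition at least 60% with every replicate also reaching 60%; inconclusive means only one of the two criteria is met; inactive means mean below 60% and not all replicates reaching 60%.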

The test is described as follows: inhibitors of PAX8-driven TPO luciferase reporter, primary screen, RMG-I cells, single concentration (AID 652154).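 Further: luciferase light reporting Pax8 driven TPO promoter activity; plate controls were median of neutral control wells for no effect and mitoxantrone controls for full effect.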 Particulars: SteadyGlo, 24 h, at 12.6 µM, active compounds read high. For orientation: Reporter assays use an easily measured gene product as a stand-in for the process of interest.
For `CN1[C@@H]2CN(C(=O)c3ccc(F)cc3)c3ccccc3[C@@H]2[C@@H]1CO`, the inhibition is -1.94%.

As to `CC(C)NC(=O)Nc1ccc2c(c1)C(=O)N([C@H](C)CO)C[C@H](C)[C@H](CN(C)Cc1ccc(C(=O)O)cc1)OCCCC[C@@H](C)O2`, the inhibition was 2.34%. In the case of `C=CC[C@]12C[C@@]3(O[C@H](c4ccc(C(F)(F)F)cc4)N=C3C[C@H](c3ccc(OC)cc3)[C@H]1C)N(C1CCN(Cc3ccccc3)CC1)C2=O` it was -2.39%. `C[C@@H]1CN([C@H](C)CO)S(=O)(=O)c2ccc(C#CC3(O)CCCC3)cc2O[C@@H]1CN(C)C(=O)c1cccnc1`: the inhibition is -6.88%. As to `CS(=O)(=O)N1CC(=O)N2[C@@H](CO)[C@@H](c3ccc(C#CCC4CCCC4)cc3)[C@@H]2C1`, the inhibition is 0.153%. Under `C[C@H](CO)N1C[C@H](C)[C@@H](CN(C)S(=O)(=O)c2ccc(F)cc2)Oc2ccc(NC(=O)CCCCCC(=O)Nc3ccccc3N)cc2CC1=O` stands 26.9%; under `O=C(c1ccncc1)N1CC(=O)N2[C@H](CO)[C@@H](c3ccc(-c4cccnc4)cc3)[C@H]2C1`, 7.54%; under `CCCN(C)C[C@H]1OCCCC[C@@H](C)Oc2ccc(NC(=O)CCC(F)(F)F)cc2C(=O)N([C@H](C)CO)C[C@H]1C`, 8.93%.

With `CCC(=O)Nc1ccc2c(c1)OC[C@H](C)N(CC1CCOCC1)C[C@@H](C)[C@@H](OC)CN(C)C2=O`, the inhibition was 6.07%. As to `O=C(NCCc1ccccc1)c1cccc(NC(=O)c2ccccc2)c1`, the inhibition was -77.4%.

On to `CNC(=O)C[C@H]1CC[C@H]2[C@H](COc3ccc(NC(=O)c4cc(C)on4)cc3C(=O)N2C)O1`, for which the inhibition is 57.2%. `Oc1ccc2ccccc2c1N=Nc1nccs1`: the inhibition is 90.5% (active). On to `C[C@H](CO)N1C[C@H](C)[C@H](CN(C)C(=O)Nc2ccc(F)cc2)Oc2ncc(-c3cc4ccccc4o3)cc2C1=O`, for which the inhibition was 23.1%. Under `COc1ccc(C(=O)Nc2cccc(S(C)(=O)=O)c2)cc1` stands -14.4%; under `O=C(C(=O)N1CCC(CNS(=O)(=O)Cc2ccccc2)CC1)c1cc2ccccc2o1`, 10%. `Cc1cc(C(=O)NCCc2ccc(Cl)cc2)c(C)o1`: the inhibition was -114%.

One may read the inhibition as the change of the read-out against control, counted positive when it falls.
